# Experimental data taken from PubChem BioAssay (Tox21).
# Values without a mark were called inactive. Records with an inconclusive call do not appear. A call without a number means that no potency is given here. Calls of active or inactive are those of the source. Unless noted, the call rests on the fitted dose curve; in most records, active means well fitted curve in the direction sought with a large enough effect in the repeat runs; inconclusive means weak or mixed curves; inactive means no such curve, though single readings can be large; an effect the other way counts as inactive or inconclusive.
# How the values were obtained:
# [1] = target: Thyrotropin receptor (Homo sapiens) (UniProt P16473); assay: qHTS assay to identify small molecule agonists of the thyroid stimulating hormone receptor (TSHR) signaling pathway (AID 1224843; calls by dose curve; further: nearly all actives have a fitted effect of over 45% in size); conditions: TSHR-HEK293 cells, cAMP HTRF, agonist mode, 30 min; series mostly up to 92.4 µM
# Procedure, shortened: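 HEK293/TSHR, 800 cells/well; cpd 30 min RT; add cAMP-d2 + anti-cAMP-cryptate, 1 h RT; fluorescence read on plate reader. 15-pt titration, n=3.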
# [2] = qHTS assay to identify small molecule agonists of the hypoxia (HIF-1) signaling pathway - cell viability counter screen (AID 1224844; calls by dose curve; further: nearly all actives have a fitted effect of over 50% in size); conditions: HRE-bla ME-180 viability, CellTiter-Glo luminescence, 17 h; series mostly up to 76.8 µM
# Procedure, shortened: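 Cytotoxicity was measured in parallel with the HRE-driven beta-lactamase readout: after 17 hrs of compound exposure at 37C, HRE-bla ME-180 cells received CellTiter-Glo and luminescence was recorded 30 min later.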
# [3] = qHTS assay to identify small molecule agonists of H2AX (AID 1224845; active means well fitted activation curve with a large enough effect in the signal ratio in the repeat runs, not every such curve was filed as active; the % refers to the signal ratio); conditions: CHO-K1 phospho-H2AX Ser139 HTRF, 3 h; series mostly up to 154 µM
# Procedure, shortened: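 Wild-type CHO-K1 cells, plated overnight, exposed 3hr at 37C to 15 concentrations (0.76% DMSO final). Lysed, then HTRF anti-pH2AX (S139) cryptate and anti-H2AX-d2 antibodies, 24 hr room temperature; 665/620 nm emission read.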
# [4] = qHTS assay to identify small molecule agonists of the hypoxia (HIF-1) signaling pathway (AID 1224846; active means well fitted activation curve with a large enough effect in the signal ratio in the repeat runs, not every such curve was filed as active; the % refers to the signal ratio); conditions: HRE-bla ME-180 cells, beta-lactamase ratio, 17 h; series mostly up to 76.8 µM
# Procedure, shortened: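 Compounds from the Tox21 10K library, dissolved in DMSO, are tested for induction of a hypoxia response element–controlled beta-lactamase reporter in ME-180 cells. Exposure lasts 17 hrs at 37C after a 5 hr settling period, followed by CCF4-AM FRET substrate.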
# [5] = qHTS RealTime-Glo MT Cell Viability Assay in HepG2 cells - 24 hour (AID 1224867); conditions: RealTime-Glo luminescence; series mostly up to 76.8 µM; further: nearly all actives have a fitted effect of over 50% in size
# Procedure, shortened: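 Viability was tracked continuously by NanoLuc luminescence from prosubstrate reduced by living HepG2 cells, at successive time points over 40 h of compound exposure. Cells with reagent were preincubated 5 h at 37 °C before compound addition.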
# [6] = qHTS RealTime-Glo MT Cell Viability Assay in HEK293 cells - 32 hour (AID 1224868); conditions: RealTime-Glo luminescence; series mostly up to 76.8 µM; further: top concentration of the series differs between compounds; nearly all actives have a fitted effect of over 50% in size
# Procedure, shortened: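 Viability tracked continuously by luminescence as live cells reduce a prosubstrate for NanoLuc; HEK293 cells preincubated 5 h, compound-treated at 37 C, and read at 0, 8, 16, 24, 32 and 40 h.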
# [7] = A CellTox Green Cytotoxicity Assay to monitor cytotoxicity in HEK293 cells - 0 hour (AID 1224869); conditions: CellTox Green fluorescence; series mostly up to 76.8 µM; further: nearly all actives have a fitted effect of over 50% in size
# Procedure, shortened: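 Cells (HEK293, 600/well) and dye reagent are dispensed together. After 5 h at 37 C, 23 nL compound is pinned in. Plates stay at 37 C for 40 h with fluorescence read at 0h, 8h, 16h, 24h, 32h and 40h.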
# [8] = qHTS assay to identify small molecule antagonists of the estrogen related receptor (ERR) signaling pathway from Tox21 library (AID 1224848); conditions: ERR reporter cell line, luciferase antagonist mode, 18 h; series mostly up to 92.4 µM; further: nearly all actives have a fitted effect of over 50% in size
# Procedure, shortened: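 Compounds dissolved in DMSO are pin-transferred onto ERR reporter cells (2,000 per well) that have settled for 6 h at 37 C. Plates then incubate 18 h at 37 C before ONE-Glo luciferase reagent and a luminescence read 30 min later.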
# [9] = qHTS assay to identify small molecule agonists of the estrogen related receptor (ERR) signaling pathway from Tox21 library (AID 1224849; calls by dose curve; further: nearly all actives have a fitted effect of over 15% in size); conditions: ERR reporter cell line, ONE-Glo luciferase, 18 h; at 92.4 µM (top of the series) unless noted
# Procedure, shortened: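 Cells carrying the ERR reporter were plated and allowed to settle for 6 h, exposed to library compounds for 18 h at 37 C, then lysed with ONE-Glo and luminescence measured.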
# [10] = qHTS assay to identify small molecule agonists of H2AX - cell viability counter screen (AID 1224847; calls by dose curve; further: top concentration of the series differs between compounds; nearly all actives have a fitted effect of over 30% in size); conditions: CHO-K1 viability, CellTiter-Glo luminescence, 3 h; series mostly up to 154 µM
# Procedure, shortened: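 Cytotoxicity counter screen in wild-type CHO-K1 cells: a 3 hr compound treatment at 37C across 15 concentrations, followed by CellTiter-Glo luminescence to gauge viable cells.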
# Chain of Thyrotropin receptor (Homo sapiens) (P16473 whole entry, looked up): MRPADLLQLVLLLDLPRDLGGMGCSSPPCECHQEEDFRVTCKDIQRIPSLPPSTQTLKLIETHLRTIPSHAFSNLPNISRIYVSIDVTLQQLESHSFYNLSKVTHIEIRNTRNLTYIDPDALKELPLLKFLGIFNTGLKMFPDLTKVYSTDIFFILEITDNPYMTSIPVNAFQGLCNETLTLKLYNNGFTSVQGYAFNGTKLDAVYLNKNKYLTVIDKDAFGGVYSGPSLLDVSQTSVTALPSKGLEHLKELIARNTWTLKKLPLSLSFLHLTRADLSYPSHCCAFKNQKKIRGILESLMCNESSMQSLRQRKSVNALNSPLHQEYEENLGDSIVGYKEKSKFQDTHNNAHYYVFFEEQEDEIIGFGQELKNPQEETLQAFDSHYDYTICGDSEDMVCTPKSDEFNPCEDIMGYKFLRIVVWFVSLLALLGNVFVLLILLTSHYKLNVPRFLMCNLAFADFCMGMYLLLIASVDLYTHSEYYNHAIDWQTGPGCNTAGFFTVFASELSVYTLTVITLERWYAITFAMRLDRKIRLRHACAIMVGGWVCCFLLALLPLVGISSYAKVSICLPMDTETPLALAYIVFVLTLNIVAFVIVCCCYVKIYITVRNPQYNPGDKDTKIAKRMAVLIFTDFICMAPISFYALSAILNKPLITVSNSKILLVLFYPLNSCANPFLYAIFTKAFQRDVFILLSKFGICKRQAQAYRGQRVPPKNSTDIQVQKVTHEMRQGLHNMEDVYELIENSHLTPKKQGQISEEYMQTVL
Structure (SMILES),outcome [1],Potency [2],outcome [3],outcome [4],outcome [5],Potency [6],Potency [7],Potency [8],"activity change, positive = activation [9]",Potency [10]
CCCCCCCCCCC1CO1 (stereo not drawn),inactive,inactive,inactive,inactive,inactive,inactive,inactive,,,
Cc1nc(-c2ccc(OCC(C)C)c(C#N)c2)sc1C(=O)O,inactive,inactive,inactive,inactive,inactive,inactive,inactive,inactive,18.5% [at 42.5 µM] (active),
CC(C)c1cccc(O)c1,inactive,inactive,inactive,inactive,inactive,inactive,inactive,inactive,1.69%,
CC(C)CCCC(C)CCCC(C)CCCCC(C)CCCC(C)CCCC(C)C (stereo not drawn),inactive,inactive,inactive,inactive,,inactive,inactive,,,inactive
NCCN1CCNC1=O,inactive,inactive,inactive,inactive,,inactive,inactive,,,
CC(C)=CC(=O)O,inactive,inactive,inactive,inactive,,inactive,inactive,,,inactive
CCCCCOC(=O)Nc1nc(=O)n([C@@H]2O[C@H](C)[C@@H](O)[C@H]2O)cc1F,inactive,inactive,inactive,inactive,inactive,,inactive,,,inactive
OCc1ccccn1,inactive,inactive,inactive,inactive,inactive,inactive,inactive,inactive,4.19% [at 42.5 µM],
COc1ccc(N=[N+]([O-])c2ccc(OC)cc2)cc1,inactive,inactive,inactive,inactive,inactive,inactive,inactive,,,
O=C(O)C1CCC1,inactive,inactive,inactive,inactive,inactive,inactive,inactive,,,
CC(=O)NC(Cc1ccccc1)C(=O)O (stereo not drawn),inactive,inactive,inactive,inactive,inactive,inactive,inactive,,,
C#CC(O)CCCCC (stereo not drawn),inactive,inactive,inactive,inactive,,inactive,inactive,,,inactive
NS(=O)(=O)c1cc2c(cc1C(F)(F)F)NC(Cc1ccccc1)NS2(=O)=O (stereo not drawn),inactive,inactive,inactive,,inactive,inactive,inactive,,,inactive
CCN1CCCC(OC(=O)C(c2ccccc2)c2ccccc2)C1 (stereo not drawn),inactive,inactive,inactive,,inactive,inactive,inactive,,,inactive
N#CC1(O)CCCCC1,inactive,inactive,,inactive,inactive,inactive,inactive,inactive,7.59%,inactive
O=S(=O)(c1cccc2cnccc12)N1CCCNCC1,inactive,inactive,inactive,,inactive,inactive,inactive,,-26.8% [at 42.5 µM],inactive
COC(=O)CCCC(=O)O,inactive,inactive,inactive,,inactive,inactive,inactive,,,
Nc1nc2c(ncn2CCC(CO)CO)c(=O)[nH]1,inactive,inactive,,inactive,inactive,inactive,inactive,inactive,-1.99% [at 42.5 µM],inactive
C[C@H]1O[C@@H](n2cc(F)c(=O)[nH]c2=O)[C@H](O)[C@@H]1O,inactive,inactive,inactive,,inactive,inactive,inactive,inactive,2.35% [at 42.5 µM],
